In PubChem BioAssay (Tox21):
Activity calls are given as the source filed them. Entries that show only a call come without a potency. Calls follow the shape of the dose curve; as a rule, active = well fitted activation curve with a large enough effect in the repeat runs; inconclusive = weak or mixed curves; inactive = flat fitted curve, though single readings scatter.

The molecules below were run against KiSS-1 receptor (Homo sapiens) (UniProt Q969F8) (assay: Human kisspeptin (KISS1R) small molecule agonists, calcium flux assay in KISS1R-HEK293 cells (AID 1920064)). Conditions: KISS1R-HEK293, calcium flux fluorescence, agonist; series mostly up to 76.8 µM.
Text: National Center for Advancing Translational Sciences [NCATS]
Division of Preclinical Innovation [DPI]
U.S. Environmental Protection Agency [EPA]
National Institutes of Environmental Health Sciences [NIEHS]
National Toxicology Program [NTP]
U.S. Food and Drug Administration [FDA]
Kisspeptin and its receptor KISS1R play key roles in mammalian reproduction due to their involvement in the onset of puberty and control of the hypothalamic-pituitary-gonadal axis such as regulates GnRH release from the hypothalamus. The kisspeptin/KISS1R system also plays a direct role in peripheral organs (including the ovary, testis, uterus, and placenta) and is implicated in reproductive diseases such as miscarriage and polycystic ovary syndrome (PCOS). Abnormal KISS1R activity is associated with abnormal puberty, infertility, endometriosis, and hormone-dependent tumors. The KISS1 receptor (KISS1R, also called GPR54), a G-protein-coupled receptor (GPCR), acts (through phospholipase C) to increase intracellular inositol trisphosphate and then release intracellular calcium stores. Cell-based KISS1R-HEK293 assay is using HEK293 cells that have been genetically engineered to express the human KISS1R, which activity can be measured by calcium signaling. A compound/drug can activate (agonist) KISS1R that can be monitored by levels of intracellular calcium.
KISS1R-HEK293 cells developed by Codex Corp contain human KISS1R gene, which was stably integrated into HEK 293 cells. The compound activation can be detected by fluorescence intensity via calcium flux assay. This cell line has been used to screen the Tox21 10K compound library to identify agonists of KISS1R.
KISS1R-Hek293 cells were dispensed at 1500 cells/4uL/well in 1536-well black wall/clear bottom plates using a multidrop dispenser. After the assay plates were incubated at a 37 C/5% CO2 incubator for 18 hours, 4 microL of Calcium Dye Solution was added to each well. The plates were incubated at 37 C for 1 hour. And then 23 nL of compounds dissolved in DMSO, positive controls, or DMSO only was transferred to the assay plate by a pin tool station. The fluorescence intensity in the plates was measured using FDSS 7000EX kinetic plate reader with a filter set of Ex/Em=480/540 for 3 min at 1 sec intervals. Each test compound was measured at 15 concentrations and in triplicates.

Chain of KiSS-1 receptor (Homo sapiens) (Q969F8 whole entry, looked up): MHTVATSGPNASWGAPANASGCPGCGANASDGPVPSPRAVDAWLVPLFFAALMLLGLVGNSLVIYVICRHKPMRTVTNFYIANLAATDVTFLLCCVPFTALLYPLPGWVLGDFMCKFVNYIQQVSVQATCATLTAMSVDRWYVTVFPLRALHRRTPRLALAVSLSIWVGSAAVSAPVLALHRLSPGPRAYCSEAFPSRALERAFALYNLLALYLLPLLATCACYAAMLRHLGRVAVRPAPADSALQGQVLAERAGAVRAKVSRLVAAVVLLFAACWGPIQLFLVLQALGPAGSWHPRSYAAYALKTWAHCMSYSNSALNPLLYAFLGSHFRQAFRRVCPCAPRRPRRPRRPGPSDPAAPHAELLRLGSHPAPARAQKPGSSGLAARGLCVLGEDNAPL

Compound | Potency
CCCCCCCCC(=O)NCc1ccc(O)c(OC)c1 | inactive
O=C(Cl)/C=C/C(=O)Cl | inactive
OC[C@@H](O)[C@H]1O[C@@H]2O[C@H](C(Cl)(Cl)Cl)O[C@@H]2[C@H]1O | inactive
CCOP(=O)(OCC)OP(=O)(OCC)OCC | inactive
ClC(Cl)=C(Cl)C(Cl)=C(Cl)Cl | inactive
O=C(O)CC[N+](=O)[O-] | inactive
C#CC(C)(C)NC(=O)c1cc(Cl)cc(Cl)c1 | inactive
Clc1cccc(C(Cl)(Cl)Cl)n1 | inactive
BrCCc1ccccc1 | inactive
CCCCCCC1CCOC1=O (stereo not given) | inactive
C[Si](Cn1cncn1)(c1ccc(F)cc1)c1ccc(F)cc1 | inactive
O=C(O)C(Cl)(Cl)Br | inactive
CCCC[N+]1(C)CCCC1 | inactive
CC12CC1(C)C(=O)N(c1cc(Cl)cc(Cl)c1)C2=O (stereo not given) | inactive
CC(=O)[C@H]1CC[C@H]2[C@@H]3CC[C@H]4C[C@](C)(O)CC[C@]4(C)[C@H]3CC[C@]12C | inactive
COc1cc(OC)nc(NC(=O)NS(=O)(=O)c2ncccc2C(=O)N(C)C)n1 | inactive
COC(=O)Nc1cccc(OC(=O)Nc2cccc(C)c2)c1 | inactive
Brc1ccc(Br)cc1 | inactive
CC(C)(Cl)Cl | inactive
NNC(N)=S | inactive

Compound | Potency
CCCCN(CC)c1c([N+](=O)[O-])cc(C(F)(F)F)cc1[N+](=O)[O-] | inactive
O=S1OCC2C(CO1)C1(Cl)C(Cl)=C(Cl)C2(Cl)C1(Cl)Cl (stereo not given) | inactive
BrCCBr | inactive
COC(=O)[C@@H](N)CCCN/C(N)=N/[N+](=O)[O-] | inactive
CC(C)c1ccc(OP(=O)(Oc2ccc(C(C)C)cc2)Oc2ccc(C(C)C)cc2)cc1 | inactive
ClCC(Cl)(Cl)Cl | inactive
N#Cc1ccc(O)cc1 | inactive
CCc1cnc(C2=NC(C)(C(C)C)C(=O)N2)c(C(=O)O)c1 (stereo not given) | inactive
Cc1ccc(N)cc1Cl | inactive
C=CCBr | inactive
Nc1ccccc1C(=O)OCCc1ccccc1 | inactive
O=[N+]([O-])c1cc(Cl)c(Cl)c(Cl)c1 | inactive
ClCC(Br)CBr (stereo not given) | inactive
COc1ccc(CO)cc1 | inactive
O=C(O)C(F)(F)C(F)(F)C(F)(F)C(F)(F)C(F)(F)C(F)(F)C(F)(F)F | inactive
NNC(=O)c1ccccc1 | inactive
CCCCC1C(=O)NC(=O)N(C2CCCCC2)C1=O (stereo not given) | inactive
COc1ccc(C=O)cc1OC | inactive
C=CC=O | inactive
CCC(=O)OC1(c2ccccc2)CCN(C)CC1 | inactive
